From PubChem
Pf growth 48h: inhibits P. falciparum growth in the first generation, 48 h; Potency, µM (highest dose often 28.7 µM), actives largely listed as inhibitors; P. falciparum luciferase growth in erythrocytes, 48 h; hit rate 5.9% among 310,000; AID 504832
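Compounds are pin-transferred into medium, infected erythrocytes (2% hematocrit, 0.1% parasitemia final) are added, and plates sit one parasite generation at 37 C in 5% CO2. Detection reagent is then added and luminescence measured.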
Pf growth 96h: P. falciparum growth inhibition at 96 hours | P. falciparum luciferase reporter growth, 96 h | Potency, µM (top dose mostly 28.7 µM), actives largely listed as inhibitors | hit rate 6.9% among 320,000 | AID 504834
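Readout is luminescence from an integrated firefly luciferase in P. falciparum. Red cells, 2% hematocrit and 0.05% parasitemia final, were cultured with compound through two parasite generations (96 hours) at 37 C, 5% CO2.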
CHX counter: counter-screen for Shiga toxin inhibitors: cycloheximide protein synthesis inhibition; cell reporter, cycloheximide protein synthesis inhibition counterscreen; max response, %; hit rate 12% among 300,000; AID 2314; in the data active means max response mostly above about 13%, no sharp cut-off; inactive means mostly below about 14%; further: read at 38.3 µM for the half of the compounds with a filed dose
Shiga toxin inh: Shiga toxin inhibition | Vero cells, Shiga toxin protein synthesis inhibition reporter | inhibition, % at 38.7 µM | hit rate 9.2% among 290,000 | AID 2315; in the data active means inhibition mostly above about 28%, no sharp cut-off; inactive means mostly below about 43%
Large screens that a line does not name were inactive. Sampled rows, rich in hits. Any-hit rate of the full collection: about 21%. Unless noted, the call rests on the fitted dose curve; in most records, active means well fitted inhibition curve with a large enough effect; inconclusive means small, poorly fitted or top-dose-only effect, or another doubt; inactive means no such curve, though single readings can be large or run the other way.

O=C1NCCO1	none (no result: CHX counter, Shiga toxin inh)
Oc1ccc(-c2nccc(-c3ccc(Br)cc3)n2)cc1	CHX counter 17.2, Shiga toxin inh 40.3
COc1ccccc1NC(C)=O	none
Cc1cc(OCc2ccc(C(=O)NN=C3CCCC3)cc2)ccc1Cl	CHX counter 57, Shiga toxin inh 85
O=C(Nc1ccc(Br)cc1)c1cccc2c1C(=O)N(C1CCCCC1)C2	Pf growth 48h inconclusive
COC(=O)c1c(-c2ccc(C)cc2)csc1NC(=S)NC(=O)c1ccc(F)cc1	Pf growth 48h inconclusive, Pf growth 96h 8.28µM
NCC(=O)NCC(=O)OCc1ccccc1	none
CCCC(=O)Oc1ccc(C2NC(=O)c3ccccc3O2)cc1OC (configuration not stated)	none (no result: Shiga toxin inh)
CCOC(=O)Cc1csc(NC(=O)c2c(-c3c(Cl)cccc3Cl)noc2C)n1	Pf growth 48h inconclusive, Pf growth 96h inconclusive
Cc1ccc(N=C2NC(=O)/C(=C\c3cccs3)S2)cc1C	Pf growth 96h inconclusive, CHX counter 28.5, Shiga toxin inh 72.4
CC1CCN(c2ccc(NC(=O)c3cccnc3Cl)cc2)CC1	Pf growth 96h 10.4µM
COC1CCN(C(=O)c2ccc(OC3CCN(CCc4ccccc4)CC3)cc2)CC1	Pf growth 96h inconclusive
CN(C(=O)COC(=O)c1n[nH]c2ccccc12)c1ccccc1	CHX counter 27
Cc1ccc(C)c(N2CCN(c3nnnn3-c3ccccc3)CC2)c1	Pf growth 48h inconclusive (no result: Pf growth 96h)
COc1ccc2c(c1)c(=O)c(C(=O)c1ccc(F)cc1)cn2CC(=O)Nc1ccc(F)cc1	Pf growth 48h inconclusive, Pf growth 96h inconclusive
O=C(CCNS(=O)(=O)c1ccccc1)N1CCN(c2ccccc2F)CC1	none
O=C(c1cc2cc3ccc(Cl)cc3nc2o1)N1CCCCCC1	CHX counter 21, Shiga toxin inh 79
CCOC(=O)c1ccc(OC(=O)CCCCCN=C(N)N)cc1	Pf growth 48h inconclusive, Pf growth 96h 4.5µM (no result: CHX counter, Shiga toxin inh)
O=C(c1ccc(Br)o1)N1CCCc2ccccc21	none
CN(CC(=O)Nc1ccccc1Cl)C(=O)COC(=O)CCN1C(=O)C2CC=CCC2C1=O (configuration not stated)	none (no result: CHX counter, Shiga toxin inh)
O=C(NNC(=S)Nc1ccccc1C(F)(F)F)c1ccc(Br)o1	CHX counter 29.6, Shiga toxin inh 100.9
Cc1cccc(NC(=O)c2cc(=O)c3ccccc3o2)n1	CHX counter 24
COc1cc(/C=C/C(=O)OCC(=O)c2c(N)n(C)c(=O)n(C)c2=O)ccc1O	none
COc1ccc(Cl)cc1Nc1nc(-c2sc(NC(=O)C(C)(C)C)nc2C)cs1	Pf growth 48h 10.4µM, Pf growth 96h 1.65µM
COc1cc(NC(=O)c2cc([N+](=O)[O-])ccc2NC(=O)CN2CCN(c3ccccn3)CC2)cc(OC)c1	Pf growth 96h inconclusive
O=C(Nc1ccc(F)cc1Cl)C1=COCCO1	none (no result: CHX counter, Shiga toxin inh)
Cc1nc(-c2coc3cc(O)c(C)cc3c2=O)cs1	CHX counter 21.3 (no result: Pf growth 96h)
CC(=O)c1cccc(NC(=O)N2CCCC2C(=O)NCc2ccc(F)cc2)c1 (configuration not stated)	Pf growth 96h 10µM
CCOC(=O)c1cc2c(=O)n3ccccc3nc2n(CCCOC)c1=NC(=O)c1ccncc1	Pf growth 96h inconclusive
O=C(Nc1ccc(N2CCOCC2)c(F)c1)c1ccncc1	CHX counter 18, Shiga toxin inh 61
N#Cc1c(-c2ccccc2)nc2n(-c3ccccc3)nc(C(=O)Nc3ccccc3)n2c1=O	Pf growth 96h 0.74µM (no result: Pf growth 48h)
Cc1ccc(Cn2c(NCCCn3ccnc3)nc3c2c(=O)n(C)c(=O)n3C)cc1	none
CN1C(C(=O)NCc2ccco2)CC2Cn3c(nc4cc5ccccc5cc43)C21 (configuration not stated)	none
CCOC(=O)N1CCC(C(=O)NNC(=O)c2ccc(Cl)cc2Cl)CC1	Pf growth 96h 10.4µM
C/C(CC(=O)Nc1ccccc1C)=N\NC(=O)Cc1csc(N)n1	CHX counter 41, Shiga toxin inh 62
Cc1ccc(-n2nc3c(=O)n(C(C)C(=O)NCCCc4ccccc4)nc(C)c3c2C)cc1 (configuration not stated)	Pf growth 48h inconclusive, Pf growth 96h 8.3µM
COc1ccc(C2=NS(=O)(=O)N(C)C(C(=O)N3CCc4ccccc4C3)=C2)cc1OC	Pf growth 48h inconclusive
COc1ccc(C(=O)N[C@H](C(=O)NCc2cccs2)C(C)C)cc1	none
Nc1ccc(Cl)c[n+]1Cc1cccc2cccnc12	Pf growth 48h 10.4µM, Pf growth 96h inconclusive
Cc1ccccc1NC(=O)CNC(=O)c1ccc(C(F)(F)F)cc1	none
Cc1nc(C)n(CCNS(=O)(=O)c2ccc(C)c(C)c2)n1	Pf growth 96h inconclusive
c1ccc(SCc2nc3ccccc3s2)nc1	CHX counter 33, Shiga toxin inh 81
c1ccc(-c2n[nH]c(-c3ccccn3)n2)cc1	CHX counter 24.2 (no result: Pf growth 96h)
NC(=O)C1CCN(CC(=O)Nc2cccnc2Cl)CC1	none
CC(=O)c1cccc(NC(=O)N2CCCC2C(=O)Nc2ccccc2C)c1 (configuration not stated)	Pf growth 96h inconclusive
CCOC(=O)N1CCN(C(=O)CSCc2ccccc2)CC1	Pf growth 96h inconclusive, CHX counter 35
Cn1cc(CCC(=O)N2CCCC(CCC(=O)NCc3ccccc3F)C2)cn1 (configuration not stated)	Pf growth 96h inconclusive
CCOc1cc(CNc2ccc(Br)cc2)cc(Br)c1OCC(=O)NC(C)(C)C	Pf growth 48h inconclusive (no result: Pf growth 96h)
COC(=O)CSc1nc2ccc(C)cc2cc1C#N	CHX counter 36, Shiga toxin inh 149
COC(=O)c1cccc(NC(=O)c2cnoc2C)c1	CHX counter 28, Shiga toxin inh 52
COc1ccc(-c2noc(-c3ccco3)n2)cc1OC	Pf growth 96h inconclusive, CHX counter 42.7, Shiga toxin inh 139.0
COC(=O)Nc1ccc(=O)n(Cc2c(Cl)cccc2Cl)c1	none
